# Assay results as given in the supplement of paper PMC11001985.
# A number with no mark means an inactive call.
# Molecular target: ATP1B3 (UniProt P54709)
# Experiment: lysine labeling ratio R10:1 (500 µM / 50 µM probe), SILAC-ABPP in living cells; higher = lower intrinsic lysine reactivity toward the probe, active = 2 or less
# Details: HeLa, probe concentrations 500 vs 50 µM
# Method: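 Living HeLa cells (SILAC light/heavy) in PBS at room temperature were labeled with 50 µM versus 500 µM of the lysine-reactive, reductant-cleavable probe OPA-S-S-alkyne (SILAC labeling time not stated). Probe-modified peptides were CuAAC-biotinylated, captured on neutravidin and eluted with DTT/IAA, then quantified by LC-MS/MS. R = median peptide ratio per lysine (500/50 µM), combined over 3 forward and 3 reverse SILAC replicates. Ratios are capped at 20; R < 2 = hyper-reactive.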
# Sequence of ATP1B3 (P54709 whole entry): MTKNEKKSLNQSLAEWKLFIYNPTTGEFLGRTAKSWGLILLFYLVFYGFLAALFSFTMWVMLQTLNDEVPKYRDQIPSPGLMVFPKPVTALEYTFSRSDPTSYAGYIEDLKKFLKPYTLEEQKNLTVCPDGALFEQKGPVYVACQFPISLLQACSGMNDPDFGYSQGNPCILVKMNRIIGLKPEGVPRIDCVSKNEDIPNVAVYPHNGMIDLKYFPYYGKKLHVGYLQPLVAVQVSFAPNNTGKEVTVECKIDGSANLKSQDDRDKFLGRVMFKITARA
smiles,measurement,setting,value
C#CCNC(=O)CCSSCCC(=O)NCCc1ccc(C=O)c(C=O)c1,lysine labeling ratio R10:1,lysine site: K182,5.21
same,lysine labeling ratio R10:1,lysine site: K220,0.695 (active)
same,lysine labeling ratio R10:1,lysine site: K259,3.28
same,lysine labeling ratio R10:1,lysine site: K266,2.22
same,lysine labeling ratio R10:1,lysine site: K274,9.2
